CYP2C9 inhib: blocks human cytochrome P450 2C9. CYP2C9 Supersomes, luciferin-H conversion, luminescence. inhibition, % at 5 µM. P11712. actives 20% (n = 96,000);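 active = blocking of liver enzyme CYP2C9 beyond about 50% at 5 µM, limit read from the data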
CYP2C19 inh: human CYP2C19 inhibition. CYP2C19 Supersomes, luciferin-H EGE luminescence, 30 min. inhibition, % at 5 µM. actives 21% (n = 96,000). AID 778;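 active = CYP2C19 inhibition above a set limit at 5 µM in the primary screen, cut at about 50% in these data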;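 also: plate controls were negative control wells for no effect and 2.5 mM tranylcypromine positive control for full effect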
EphB4 antag: blocks human EphB4 binding to ephrin-B2; EphB4 LBD / TNYL-RAW-Alexa532 peptide, fluorescence polarization; inhibition, % at 7 µM; AID 720; actives 0.15% (n = 97,000);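 active = inhibition above the screen-wide mean inhibition plus 3 SD, cut at about 15% in these data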;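 also: 0% = DMSO wells and 100% = excess unlabeled TNYL-RAW peptide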
CYP2C19 activ: cytochrome P450 2C19 (human) activation | AID 1025 | recombinant CYP2C19, luciferin-H EGE luminescence; stronger effect = higher value; 0 = fully inhibited enzyme, 1 = untreated enzyme | 96,000 tested, under 10 active | activation factor at 5 µM | P33261;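 active = activation factor of at least 2 at 5 µM in the primary screen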;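 also: 0 = wells with 2.5 mM tranylcypromine and 1 = vehicle-only wells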
CYP2C9 act: activators of human CYP2C9; P11712; recombinant CYP2C9, luciferin-H conversion, luminescence; stronger effect = higher value; factor 1 = untreated enzyme, 0 = blocked; activation factor at 5 µM; actives 1.4% (n = 96,000); AID 1024;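 active = activation factor of 2 or more for CYP2C9 at a 5 µM dose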;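 also: 0 = sulfaphenazole-blocked wells and 1 = vehicle-only wells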
An asterisk follows results filed as active. The list is not random: actives were taken first. Their share in the collection is about 27%.

For COc1ccc(CCNC(=S)Nc2ccccc2C)cc1 the results were CYP2C9 inhib 24, CYP2C19 inh 48, EphB4 antag 2, CYP2C19 activ 0.5 and CYP2C9 act 0.8.
Screening Cc1cc(C)c(C(N)=O)c(NCCc2ccccc2)n1 returned CYP2C9 inhib 8, CYP2C19 inh 56*, EphB4 antag 7, CYP2C19 activ 0.4 and CYP2C9 act 0.9.
Screening N#Cc1c(NC(=O)Cn2cnc3ccccc3c2=O)oc(-c2ccccc2)c1-c1ccccc1 returned CYP2C9 inhib 83*, CYP2C19 inh 34, EphB4 antag 1, CYP2C19 activ 0.7 and CYP2C9 act 0.2.
`O=C(CSc1nc2ccccc2[nH]1)Nc1ccccc1N1CCOCC1` gave CYP2C9 inhib 79*, CYP2C19 inh 98*, EphB4 antag -2, CYP2C19 activ 0 and CYP2C9 act 0.2.
For CCOC(=O)c1c(NC(=O)CSc2nnc(-c3ccccc3)o2)sc(C(C)=O)c1C the results were CYP2C9 inhib 75*, CYP2C19 inh 38, EphB4 antag -2, CYP2C19 activ 0.6 and CYP2C9 act 0.2.
For Cc1nn(-c2cccc(Cl)c2)c2nc(-c3ccco3)cc(C(=O)O)c12 the results were CYP2C9 inhib 90*, CYP2C19 inh -5, EphB4 antag 11, CYP2C19 activ 1.1 and CYP2C9 act 0.1.
CCN(CC)c1nc2ccccc2c(N)c1-c1ccccc1 was read as CYP2C9 inhib 36, CYP2C19 inh 37, EphB4 antag 10, CYP2C19 activ 0.6 and CYP2C9 act 0.6.
For COc1cccc(Nc2nnc(SCc3cc([N+](=O)[O-])cc4c3OCOC4)s2)c1 the results were CYP2C9 inhib 12, CYP2C19 inh 82*, EphB4 antag 1, CYP2C19 activ 0.2 and CYP2C9 act 0.9.
`COC(=O)CSc1nc(C)c(C(C)=O)cc1C#N` gave CYP2C9 inhib -8, CYP2C19 inh -19, CYP2C19 activ 1.2 and CYP2C9 act 1.1.
`Cc1cc(C)c(C)c(S(=O)(=O)NCC(=O)N2CCCC2)c1C` gave CYP2C9 inhib -34, CYP2C19 inh 78*, EphB4 antag 3, CYP2C19 activ 0.2 and CYP2C9 act 1.3.
`C=CCn1c(SCCOc2ccc(OC)cc2)nnc1C(C)NC(=O)Cc1ccc(OC)cc1` (stereo not given) gave CYP2C9 inhib 68*, CYP2C19 inh 77*, EphB4 antag 2, CYP2C19 activ 0.2 and CYP2C9 act 0.3.
`O=C(Nc1ccc2nc3n(c(=O)c2c1)CCCCC3)c1ccccn1` gave CYP2C9 inhib 53*, CYP2C19 inh 14, CYP2C19 activ 0.9 and CYP2C9 act 0.5.
For COc1ccccc1C1CC(=O)NC(C)=C1C(=O)OCC1CCCO1 (stereo not given) the results were CYP2C9 inhib -7, CYP2C19 inh 28, EphB4 antag -5, CYP2C19 activ 0.7 and CYP2C9 act 1.1.
Cc1ccc2c(c1)[nH]c1c(=O)n(CCCN3CCOCC3)cnc12 was read as CYP2C9 inhib -2, CYP2C19 inh 21, EphB4 antag -2, CYP2C19 activ 0.8 and CYP2C9 act 1.
For Cc1ccc(C(=O)CSc2nc3cc(S(=O)(=O)N4CCOCC4)ccc3o2)cc1 the results were CYP2C9 inhib 82*, CYP2C19 inh 11, CYP2C19 activ 0.9 and CYP2C9 act 0.2.
`Cc1cccc(NC(=O)CN2NS(=O)(=O)c3ccccc3C2=O)c1` gave CYP2C9 inhib 59*, CYP2C19 inh 33, EphB4 antag -6, CYP2C19 activ 0.7 and CYP2C9 act 0.4.
`CSc1ccccc1NC(=O)Nc1ccccc1` gave CYP2C9 inhib 30, CYP2C19 inh 58*, EphB4 antag 0, CYP2C19 activ 0.4 and CYP2C9 act 0.7.
`O=C(CN(c1ccc(Cl)c(C(F)(F)F)c1)S(=O)(=O)c1ccccc1)N1CCOCC1` gave CYP2C9 inhib -1, CYP2C19 inh 24, EphB4 antag 1, CYP2C19 activ 0.8 and CYP2C9 act 1.
For Cc1cccc2cc(C(c3nnnn3Cc3ccccc3)N3CCN(c4ccccc4)CC3)c(=O)[nH]c12 (stereo not given) the results were CYP2C9 inhib 50*, CYP2C19 inh 34, EphB4 antag -3, CYP2C19 activ 0.7 and CYP2C9 act 0.5.
Screening O=C(NCCN1C(=O)C2C3C=CC(C3)C2C1=O)Nc1ccc(Br)cc1 (stereo not given) returned CYP2C9 inhib 55*, CYP2C19 inh 94*, EphB4 antag -3, CYP2C19 activ 0.1 and CYP2C9 act 0.4.
O=C(COC(=O)Cn1cnc2ccccc21)Nc1ccc2c(c1)OCCO2 was read as CYP2C9 inhib -1, CYP2C19 inh 4, EphB4 antag -8, CYP2C19 activ 1 and CYP2C9 act 1.
For COc1cccc(C(=O)N2CCN(Cc3cc(Br)ccc3OC)CC2)c1 the results were EphB4 antag -4.
`CSc1cc(C)nc(NC(C)=O)n1` gave CYP2C9 inhib -1, CYP2C19 inh -2, EphB4 antag 11, CYP2C19 activ 1 and CYP2C9 act 1.
Cn1c(CNC(=O)c2cccs2)nnc1SCC(=O)Nc1ccc(Cl)cc1 was read as EphB4 antag 1.
Screening COc1ccc2c(CC(=O)OCC(=O)N3CCc4ccccc43)coc2c1 returned CYP2C9 inhib 10, CYP2C19 inh 3, CYP2C19 activ 1 and CYP2C9 act 0.9.
`O=C(O)C1CC(=O)N(c2ccc(F)cc2)C1` (stereo not given) gave CYP2C9 inhib 15, CYP2C19 inh 2, EphB4 antag -4, CYP2C19 activ 1 and CYP2C9 act 0.9.
For COc1ccc(NC(=S)NCCC(c2ccccc2)c2ccccc2)c(OC)c1 the results were CYP2C9 inhib 86*, CYP2C19 inh 99*, EphB4 antag -1, CYP2C19 activ 0 and CYP2C9 act 0.1.
`Cc1nnc(SCCn2c(N3CC(C)CC(C)C3)nc3c2c(=O)n(C)c(=O)n3C)s1` (stereo not given) gave CYP2C9 inhib 20, CYP2C19 inh 17, EphB4 antag 0, CYP2C19 activ 0.8 and CYP2C9 act 0.8.
O=C(Cn1c(=O)n(Cc2ccco2)c(=O)c2c3c(sc21)CCCCC3)c1ccccc1 was read as CYP2C9 inhib 53*, CYP2C19 inh 37, EphB4 antag 2, CYP2C19 activ 0.6 and CYP2C9 act 0.5.
For CCC(=O)n1nc(-c2cccnc2)nc1NCc1ccc(OC)cc1 the results were CYP2C9 inhib 61*, CYP2C19 inh 73*, EphB4 antag -7, CYP2C19 activ 0.3 and CYP2C9 act 0.4.
Screening Cc1ccc(Cl)cc1N1CCN(CC(=O)Nc2ccc(CN3CCCCC3)cc2)CC1 returned EphB4 antag 1.
For Cn1c(-c2c(N)n(CCCc3ccccc3)c3nc4ccccc4nc23)nc2ccccc21 the results were CYP2C9 inhib 46, CYP2C19 inh 36, EphB4 antag 11, CYP2C19 activ 0.6 and CYP2C9 act 0.5.
For COc1cc(NC(=O)C2CCCN(S(=O)(=O)c3cccc4nsnc34)C2)cc(OC)c1 (stereo not given) the results were CYP2C9 inhib 63*, CYP2C19 inh 29, EphB4 antag 0, CYP2C19 activ 0.7 and CYP2C9 act 0.4.
